22 compounds from PubChem BioAssay (EPA / NIEHS) can be followed below.

The target in test [1] is Glutamate receptor ionotropic, kainate 1 (Rattus norvegicus) (UniProt P22756). Kind of test: NVS_IC_rKAR: NovaScreen (NVS) Ion Channel Assay for rat Kainic Acid Receptors (KAR) (AID 2283334; active = hit-call score of the fitted dose curve at least 0.9, where 1 is the maximum; inactive = score below 0.9). In outline: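 Radioligand displacement binding using rat forebrain membranes, 1 h incubation, filter-based scintillation counting. Screened in duplicate at 25 uM, with actives retested in concentration-response up to 50 uM; fitted against DMSO.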

Test [2] deals with bovine Estrogen Receptor (ER), ESR1 (gene 407238) (UniProt P49884). Kind of test: NVS_NR_bER: NovaScreen (NVS) Nuclear Receptor Binding Assay for bovine Estrogen Receptor (ER) (AID 2283345).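 Note: actives lower the bound radioligand count which means they displace the ER ligand.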 In outline:
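Cell-free radioligand binding with receptor from bovine uterine membranes, read by scintillation counting 18 h after dosing. Loss of specific binding was scored against DMSO; primary screen at 25 uM in duplicate, actives then run as concentration series.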

Test [3] concerns the target Estrogen receptor (Homo sapiens) (UniProt P03372). As to the kind of experiment: OT_ER_ERaERa_1440: Odyssey Thera (OT) 24-hour HEK293T Protein-Complementation Assay for Estrogen Receptor-alpha/-alpha Homodimer (AID 2283349).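 Note: hits raise fluorescence above DMSO for agonists and antagonists alike.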 The gist of the method: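 Protein-fragment complementation between two human ERα ligand-binding domains (aa 310-547) in stably transfected HEK293T cells was monitored after 24 h treatment, using fluorescence intensity relative to vehicle controls.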

Test [4] addresses Estrogen receptor (Homo sapiens) + Estrogen receptor beta (Homo sapiens) (UniProt P03372+Q92731). Kind of test: OT_ER_ERaERb_0480: Odyssey Thera (OT) 8-hour HEK293T Protein-Complementation Assay for Estrogen Receptor-alpha/-beta Heterodimer (AID 2283352). In outline:
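Increase in mean fluorescence intensity, measured by laser scanning plate cytometry, reported ER-alpha/ER-beta LBD complementation in HEK293T cells after 8 h chemical exposure. DMSO served as baseline; basal signal is low, punctate and cytoplasmic.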

For test [5], the target named is human Peripheral-type Benzodiazepine Receptor (PBR), TSPO (gene 706) (UniProt P30536). Kind of test: NVS_MP_hPBR: NovaScreen (NVS) Membrane Protein Assay for human Peripheral-type Benzodiazepine Receptor (PBR) (AID 2283331).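 Note: hits reduce radioligand binding relative to DMSO baseline.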 The gist of the method: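 Scintillation counts of filter-bound radioligand served as read-out after 1 h chemical dosing of human colonic membrane preparations. Activity was scored as signal loss against DMSO; initial duplicates at 25 uM, confirmatory concentration series afterward.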
Sequence of human Peripheral-type Benzodiazepine Receptor (PBR), TSPO (gene 706) (P30536 whole entry, looked up): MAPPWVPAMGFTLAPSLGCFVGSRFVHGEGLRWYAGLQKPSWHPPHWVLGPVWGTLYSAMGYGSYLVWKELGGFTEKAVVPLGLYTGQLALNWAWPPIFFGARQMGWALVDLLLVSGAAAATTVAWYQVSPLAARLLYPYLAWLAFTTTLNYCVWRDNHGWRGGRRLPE

Test [6] addresses rat Peripheral-type Benzodiazepine Receptor (PBR), Tspo (gene 24230) (UniProt P16257). Kind of test: NVS_MP_rPBR: NovaScreen (NVS) Membrane Protein Assay for rat Peripheral-type Benzodiazepine Receptor (PBR) (AID 2283335). In outline: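 Radioligand displacement, rat kidney membrane prep, 1 h exposure, filter-based scintillation read; DMSO baseline, loss-of-signal scored. Primary screen at 25 uM in duplicate, actives followed up in concentration series.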

The target in test [7] is chimpanzee Androgen Receptor (AR), AR (gene 747460) (UniProt O97775). Kind of test: NVS_NR_cAR: NovaScreen (NVS) Nuclear Receptor Binding Assay for chimpanzee Androgen Receptor (AR) (AID 2283346).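 Note: radioligand displacement from AR measured by scintillation counting in a cell-free assay; a loss of bound radioligand signal versus DMSO counts as binding.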 In outline: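 Cell-free competition binding with insect-cell (Sf9/Sf21) extracted chimpanzee AR; scintillation signal from lysate at 72 h. Screened in duplicate at 25 uM, then concentration-response for actives; fitting relative to DMSO.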
Sequence of chimpanzee Androgen Receptor (AR), AR (gene 747460) (O97775 whole entry, looked up): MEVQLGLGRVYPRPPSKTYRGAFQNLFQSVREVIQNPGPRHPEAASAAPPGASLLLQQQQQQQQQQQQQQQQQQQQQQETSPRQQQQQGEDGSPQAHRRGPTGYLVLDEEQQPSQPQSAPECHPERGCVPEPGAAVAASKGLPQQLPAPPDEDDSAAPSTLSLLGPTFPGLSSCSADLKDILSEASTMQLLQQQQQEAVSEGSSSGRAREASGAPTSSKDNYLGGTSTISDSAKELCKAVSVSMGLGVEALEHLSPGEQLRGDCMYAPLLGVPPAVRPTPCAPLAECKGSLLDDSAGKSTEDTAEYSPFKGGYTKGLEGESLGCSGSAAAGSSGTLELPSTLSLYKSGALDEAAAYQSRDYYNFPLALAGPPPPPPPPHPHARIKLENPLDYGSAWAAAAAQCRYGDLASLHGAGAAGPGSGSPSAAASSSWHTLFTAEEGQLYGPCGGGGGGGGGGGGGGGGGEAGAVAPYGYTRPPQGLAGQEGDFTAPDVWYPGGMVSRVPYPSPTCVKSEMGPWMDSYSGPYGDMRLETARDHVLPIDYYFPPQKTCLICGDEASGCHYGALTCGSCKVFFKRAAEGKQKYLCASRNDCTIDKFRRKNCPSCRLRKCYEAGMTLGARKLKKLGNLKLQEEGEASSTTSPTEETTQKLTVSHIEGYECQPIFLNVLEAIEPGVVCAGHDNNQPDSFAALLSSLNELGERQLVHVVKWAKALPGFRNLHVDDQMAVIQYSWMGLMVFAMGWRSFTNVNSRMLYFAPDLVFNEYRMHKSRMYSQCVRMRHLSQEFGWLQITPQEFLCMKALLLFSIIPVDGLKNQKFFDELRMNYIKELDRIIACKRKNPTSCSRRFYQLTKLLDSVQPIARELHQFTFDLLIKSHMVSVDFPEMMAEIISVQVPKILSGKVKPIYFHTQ

In test [8] the target is Estrogen receptor (Homo sapiens) (UniProt P03372). As to the kind of experiment: OT_ER_ERaERa_0480: Odyssey Thera (OT) 8-hour HEK293T Protein-Complementation Assay for Estrogen Receptor-alpha/-alpha Homodimer (AID 2283351).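 Note: rise in fluorescence from reassembled reporter fragments on ERα LBD homodimer in nucleus or whole cell.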 In outline: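 Binding reporter in which dimerisation of ERα LBD (aa 310-547) fusions reconstitutes a fluorescent reporter in HEK293T cells. Compounds incubated 8 h; mean fluorescence intensity increase versus DMSO scored.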
Sequence of Estrogen receptor (Homo sapiens) (P03372 whole entry, looked up, the tested form may be a part): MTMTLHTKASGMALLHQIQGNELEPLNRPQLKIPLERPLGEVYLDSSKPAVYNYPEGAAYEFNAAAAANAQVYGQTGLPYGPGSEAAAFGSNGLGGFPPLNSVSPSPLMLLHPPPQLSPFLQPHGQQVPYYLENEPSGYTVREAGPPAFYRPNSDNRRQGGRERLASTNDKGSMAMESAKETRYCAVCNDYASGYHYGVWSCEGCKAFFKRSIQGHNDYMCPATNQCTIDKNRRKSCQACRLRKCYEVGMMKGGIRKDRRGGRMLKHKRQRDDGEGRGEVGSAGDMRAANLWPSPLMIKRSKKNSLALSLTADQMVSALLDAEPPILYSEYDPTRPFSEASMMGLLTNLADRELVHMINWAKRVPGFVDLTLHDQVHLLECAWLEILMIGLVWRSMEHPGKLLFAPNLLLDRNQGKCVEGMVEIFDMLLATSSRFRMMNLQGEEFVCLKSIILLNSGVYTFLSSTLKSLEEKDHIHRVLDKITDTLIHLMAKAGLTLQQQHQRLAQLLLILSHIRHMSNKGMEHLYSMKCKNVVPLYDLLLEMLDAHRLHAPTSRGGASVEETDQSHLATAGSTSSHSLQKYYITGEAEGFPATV

Test [9] addresses rat Glutamate, MK-801 Agonist Site (GluNMDA_MK801), Grin1 (gene 24408) (UniProt P35439). Kind of test: NVS_LGIC_rGluNMDA_MK801_Agonist: NovaScreen (NVS) Ligand-Gated Ion Channel Assay for rat Glutamate, MK-801 Agonist Site (GluNMDA_MK801) (AID 2283340). In outline:
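Radioligand binding at MK-801 site in rat forebrain membranes, 1.5 h incubation, filter-based scintillation counting. Initially 25 uM in duplicate; actives then run in concentration-response up to 50 uM, fitted for gain of signal versus DMSO.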

The test system of the next test is NCBI gene 100848466. As to the kind of experiment: NVS_NR_bPR: NovaScreen (NVS) Nuclear Receptor Binding Assay for bovine Progextron Receptor (PR) (AID 2283343).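 Note: actives lower bound radioligand signal below DMSO meaning displacement of the label.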 In outline:
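Membranes from bovine uterus; radiolabelled ligand plus test chemical; 18 h; scintillation read-out. Activity = signal loss vs DMSO. Primary: 25 uM, duplicate; secondary: concentration series.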

In test [10] the target is human Androgen Receptor (AR), AR (gene 367) (UniProt P10275). As to the kind of experiment: NVS_NR_hAR: NovaScreen (NVS) Nuclear Receptor Binding Assay for human Androgen Receptor (AR) (AID 2283332). In outline: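 Radioligand competitive binding, scintillation read-out, in cell-free extract from LnCAP, measured 20 h after dosing. Screened first in duplicate at 25 uM, then concentration series for actives; activity fitted against DMSO.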

For test [11], the target named is human Constitutive Androstane Receptor (CAR), NR1I3 (gene 9970) (UniProt Q14994). Kind of test: NVS_NR_hCAR_Antagonist: NovaScreen (NVS) Nuclear Receptor Binding Assay for human Constitutive Androstane Receptor Antagonism (CAR) (AID 2283344). In outline:
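Cell-free TR-FRET binding read 1 h after dosing, antagonist mode; loss of signal versus DMSO baseline. Primary screen in duplicate at a single 25 uM; actives retested in concentration series.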

The nature of test [12]: NVS_IC_rCaBTZCHL: NovaScreen (NVS) Ion Channel Assay for Calcium Channel, Type L, Benzothiazepine Site (CaBTZCHL) (AID 2283337). The gist of the method:
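Competitive displacement of a site-specific radioligand from rat cortex membranes, measured as signal loss against DMSO baseline by filter radiodetection after 1.5 h. Single-point 25 uM primary screen.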

In test [13] the target is Androgen Receptor/SRC-1 Co-activator, AR (gene 367) (UniProt P10275). As to the kind of experiment: OT_AR_ARSRC1_0480: Odyssey Thera (OT) 8-hour HEK293T Protein-Complementation Assay for Androgen Receptor/SRC-1 Co-activator (AID 2283354).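 Note: hits raise the complementation signal above DMSO so AC50 marks enhancers.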 The gist of the method:
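Measures AR/SRC-1 binding by Venus YFP fragment complementation in HEK293T stable lines at 8 h post-dose. Imaging quantifies the 488nm nucleus/cytoplasm ratio in ≥400 cells; DMSO defines baseline.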

The target in test [14] is bovine Gamma-Aminobutyric Acid Type A Receptor Agonist (GABAR Agonist), GABRA1 (gene 780973) (UniProt P08219). Kind of test: NVS_LGIC_bGABAR_Agonist: NovaScreen (NVS) Ligand-Gated Ion Channel Assay for bovine Gamma-Aminobutyric Acid Type A Receptor Agonist (GABAR Agonist) (AID 2283338). The gist of the method: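 Radioligand binding to bovine cerebellar membranes in agonist format, read by filter-based scintillation counting after 1 h. Primary screen in duplicate at 25 uM, with actives followed in concentration series. Gain of signal versus DMSO.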
Sequence of bovine Gamma-Aminobutyric Acid Type A Receptor Agonist (GABAR Agonist), GABRA1 (gene 780973) (P08219 whole entry, looked up): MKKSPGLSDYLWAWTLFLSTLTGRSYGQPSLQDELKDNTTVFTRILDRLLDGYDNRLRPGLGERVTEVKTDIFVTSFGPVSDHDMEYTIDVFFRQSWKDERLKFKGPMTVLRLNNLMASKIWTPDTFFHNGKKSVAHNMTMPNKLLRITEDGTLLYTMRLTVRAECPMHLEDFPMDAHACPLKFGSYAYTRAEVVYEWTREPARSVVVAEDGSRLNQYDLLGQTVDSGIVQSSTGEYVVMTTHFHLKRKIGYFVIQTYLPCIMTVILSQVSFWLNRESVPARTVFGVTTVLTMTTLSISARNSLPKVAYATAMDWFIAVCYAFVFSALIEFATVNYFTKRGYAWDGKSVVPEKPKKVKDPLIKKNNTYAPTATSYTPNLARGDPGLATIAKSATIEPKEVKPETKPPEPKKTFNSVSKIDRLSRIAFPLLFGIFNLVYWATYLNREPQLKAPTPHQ

Test [15] has as its target Small conductance calcium-activated potassium channel protein 1 (Rattus norvegicus) (UniProt P70606). As to the kind of experiment: NVS_IC_rKCaCh: NovaScreen (NVS) Ion Channel Assay for rat Potassium Channel, Ca2+ Act., VI (KCaCh) (AID 2283336). The gist of the method: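 Radioligand binding to rat forebrain membranes, cell-free, read 1 hour after dosing by filter-based scintillation counting. Compounds first run in duplicate at 25 uM, actives then in concentration series; loss of signal vs DMSO indicates displacement.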

Test [16] concerns guinea pig Histamine Receptor (H2), gene 100729734. As to the kind of experiment: NVS_GPCR_gH2: NovaScreen (NVS) G Protein-Coupled Receptor Assay for guinea pig Histamine Receptor (H2) (AID 2283342). The gist of the method:
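Radioligand displacement on guinea pig striatal membranes, 1 h after dosing, filter-based scintillation counting; loss of signal versus DMSO. Single-point screen at 25 uM in duplicate, then concentration-response up to 50 uM.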

Test [17] concerns the target Bile acid receptor (Homo sapiens) (UniProt Q96RI1). Kind of test: NVS_NR_hFXR_Antagonist: NovaScreen (NVS) Nuclear Receptor Binding Assay for human Farnesoid X Receptor Antagonism (FXR) (AID 2283350). The gist of the method:
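Cell-free TR-FRET ligand-binding read-out on human FXR (NR1H4) in antagonist mode, measured 1 h after dosing. Primary screen in duplicate at 25 uM, actives retested in concentration series; signal loss scored versus DMSO.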

Structures are written as SMILES. Inconclusive results are not listed. Calls of active or inactive are those of the source. Rule for the calls, unless noted: active = hit-call score of the fitted dose curve at least 0.9, where 1 is the maximum; inconclusive = response in the unintended direction; inactive = score below 0.9.

Sequence of Androgen Receptor/SRC-1 Co-activator, AR (gene 367) (P10275 whole entry, looked up, the tested form may be a part): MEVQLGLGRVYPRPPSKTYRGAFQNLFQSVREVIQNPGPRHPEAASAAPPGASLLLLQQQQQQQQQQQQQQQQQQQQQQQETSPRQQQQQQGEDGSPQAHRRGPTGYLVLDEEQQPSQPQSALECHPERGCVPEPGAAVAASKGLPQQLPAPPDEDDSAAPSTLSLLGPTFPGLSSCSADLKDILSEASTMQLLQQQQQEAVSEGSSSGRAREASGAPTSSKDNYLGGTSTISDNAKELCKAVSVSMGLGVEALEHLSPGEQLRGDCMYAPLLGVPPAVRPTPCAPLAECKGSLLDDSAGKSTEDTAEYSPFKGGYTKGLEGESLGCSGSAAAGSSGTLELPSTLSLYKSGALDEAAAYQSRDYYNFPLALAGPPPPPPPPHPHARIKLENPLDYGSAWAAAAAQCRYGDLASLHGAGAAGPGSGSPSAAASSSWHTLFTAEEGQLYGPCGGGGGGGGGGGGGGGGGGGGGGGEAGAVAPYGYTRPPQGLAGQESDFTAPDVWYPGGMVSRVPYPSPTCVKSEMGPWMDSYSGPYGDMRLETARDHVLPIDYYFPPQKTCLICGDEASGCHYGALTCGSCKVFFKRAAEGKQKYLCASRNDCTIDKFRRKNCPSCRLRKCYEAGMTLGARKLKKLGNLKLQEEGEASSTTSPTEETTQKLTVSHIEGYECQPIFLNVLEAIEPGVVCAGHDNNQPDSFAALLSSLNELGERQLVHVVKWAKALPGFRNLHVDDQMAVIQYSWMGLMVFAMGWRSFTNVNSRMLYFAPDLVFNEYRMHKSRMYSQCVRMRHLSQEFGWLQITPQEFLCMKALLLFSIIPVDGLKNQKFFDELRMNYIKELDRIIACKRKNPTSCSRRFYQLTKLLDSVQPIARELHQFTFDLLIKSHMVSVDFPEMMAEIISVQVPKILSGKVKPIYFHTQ
Sequence of bovine Estrogen Receptor (ER), ESR1 (gene 407238) (P49884 whole entry, looked up): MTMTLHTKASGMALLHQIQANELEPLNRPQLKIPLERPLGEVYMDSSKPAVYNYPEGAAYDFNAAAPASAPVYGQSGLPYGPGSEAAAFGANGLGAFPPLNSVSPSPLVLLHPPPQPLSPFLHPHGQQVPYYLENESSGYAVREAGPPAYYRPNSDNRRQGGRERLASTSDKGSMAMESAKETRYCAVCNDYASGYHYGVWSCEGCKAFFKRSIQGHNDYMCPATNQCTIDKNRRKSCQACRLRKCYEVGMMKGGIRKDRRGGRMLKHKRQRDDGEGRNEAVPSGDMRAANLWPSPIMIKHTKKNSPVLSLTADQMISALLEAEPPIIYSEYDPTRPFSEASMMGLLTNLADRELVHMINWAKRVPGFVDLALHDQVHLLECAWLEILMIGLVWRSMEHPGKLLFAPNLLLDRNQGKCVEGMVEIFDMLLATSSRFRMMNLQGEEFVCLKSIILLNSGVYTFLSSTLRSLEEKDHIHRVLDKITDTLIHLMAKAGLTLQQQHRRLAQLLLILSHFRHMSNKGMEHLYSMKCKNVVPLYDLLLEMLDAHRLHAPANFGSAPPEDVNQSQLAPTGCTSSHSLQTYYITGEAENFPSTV
Sequence of human Constitutive Androstane Receptor (CAR), NR1I3 (gene 9970) (Q14994 whole entry, looked up): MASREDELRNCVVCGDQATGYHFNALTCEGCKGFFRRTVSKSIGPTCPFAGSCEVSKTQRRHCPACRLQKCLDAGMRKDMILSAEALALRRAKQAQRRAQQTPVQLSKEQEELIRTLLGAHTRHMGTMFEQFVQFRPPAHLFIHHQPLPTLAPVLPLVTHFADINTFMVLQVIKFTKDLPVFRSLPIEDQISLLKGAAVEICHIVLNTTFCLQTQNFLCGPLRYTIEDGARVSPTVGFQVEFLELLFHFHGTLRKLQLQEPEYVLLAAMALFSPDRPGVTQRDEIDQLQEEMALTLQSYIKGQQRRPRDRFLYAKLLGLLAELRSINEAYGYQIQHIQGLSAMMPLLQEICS
Sequence of rat Peripheral-type Benzodiazepine Receptor (PBR), Tspo (gene 24230) (P16257 whole entry, looked up): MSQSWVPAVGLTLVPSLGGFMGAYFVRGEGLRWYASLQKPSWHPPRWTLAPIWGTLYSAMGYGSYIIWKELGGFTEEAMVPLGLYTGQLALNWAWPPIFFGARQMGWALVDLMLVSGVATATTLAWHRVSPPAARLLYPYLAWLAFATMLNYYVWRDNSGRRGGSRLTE
Sequence of Bile acid receptor (Homo sapiens) (Q96RI1 whole entry, looked up): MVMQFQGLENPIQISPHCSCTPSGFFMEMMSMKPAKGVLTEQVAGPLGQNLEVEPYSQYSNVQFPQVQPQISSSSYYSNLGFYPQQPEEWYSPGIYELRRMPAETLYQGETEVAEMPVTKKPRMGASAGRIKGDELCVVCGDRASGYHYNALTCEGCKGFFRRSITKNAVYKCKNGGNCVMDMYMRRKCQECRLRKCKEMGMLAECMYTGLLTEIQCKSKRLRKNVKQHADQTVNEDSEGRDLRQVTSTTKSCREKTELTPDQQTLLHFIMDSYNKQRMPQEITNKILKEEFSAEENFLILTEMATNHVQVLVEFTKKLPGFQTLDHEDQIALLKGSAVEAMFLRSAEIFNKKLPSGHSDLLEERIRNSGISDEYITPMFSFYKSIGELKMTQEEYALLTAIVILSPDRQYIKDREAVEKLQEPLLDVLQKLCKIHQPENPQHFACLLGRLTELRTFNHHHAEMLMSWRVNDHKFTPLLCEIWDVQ

Take `CCCCCCC(=O)OCC`: the call in test [1], in test [2], in test [3] and in test [4] was inactive.
As for `C=CCOC(=O)c1ccccc1C(=O)OCC=C`, the half-maximal activity concentration (AC50) (as a rule, the concentration giving half of the maximal activity seen) in test [5] is 25 µM (active); in [7], 14.5 µM (active); in test [8], 63.1 µM (active). Also, the compound was classed as inactive in test [6] and in [3].
For `Nc1ccc2c(c1)C(=O)c1ccccc1C2=O`, the compound was called inactive in test [5] and in test [3]. The AC50 in [7] is 19.8 µM (active).
As for `CCCCC(CC)COC(=O)CC(C(=O)OCC(CC)CCCC)S(=O)(=O)O` (centres undefined), the half-maximal activity concentration (AC50) was 9.22 µM (active) in test [6], 10.9 µM (active) in the test on NCBI gene 100848466 and 17.7 µM (active) in [7]. The outcome in test [9], in [2] and in test [3] was inactive.
In the case of `Nc1ccc(S(=O)(=O)c2ccc(N)cc2)cc1`, the half-maximal activity concentration (AC50) in test [6] was 3.28 µM (active). Further, the compound was called inactive in test [3] and in test [8].
On to `Nc1nc(N)c2nc(CNc3ccc(C(=O)N[C@@H](CCC(=O)O)C(=O)O)cc3)cnc2n1`, for which the compound was called inactive in [1], in [3], in test [8] and in [4].
`CCCCCCCCCCC`: the call in [10], in [11], in test [3], in test [8] and in test [4] was inactive.
As to `COc1ccc(S(=O)(=O)N2C(=O)[C@@](c3ccccc3OC)(N3C[C@H](O)C[C@H]3C(=O)N(C)C)c3cc(Cl)ccc32)c(OC)c1`, the AC50 in test [12] was 3.53 µM (active); in test [7], 13.8 µM (active); in [13], 27.2 µM (active). For the same compound, the compound was called inactive in test [2] and in test [3].
Regarding `Oc1ccc2c(c1)OC[C@@H](N1CCC(O)(c3ccc(F)cc3)CC1)[C@H]2O`, the result in test [12], in test [3], in test [8] and in test [4] was inactive.
With `Cc1ccc(C(C)C)c(O)c1`, the concentration at half-maximal activity (AC50) in test [5] is 18.3 µM (active). The outcome in test [6], in test [14], in test [11], in [3], in [8] and in test [4] was inactive.
Turning to `Cc1cccc([N+](=O)[O-])c1C`, the result in test [14], in test [3] and in test [4] was inactive.
Take `O=C(N[C@@H](Cc1ccccc1)[C@@H](O)C(=O)N1C[C@@H](O)[C@@H](O)C1)c1cc2cc(Cl)ccc2[nH]1`: the result in [12], in test [3] and in test [4] was inactive.
Turning to `CC(=O)OCCOCCOCCOC(C)=O`, the result in test [14], in [3] and in [4] was inactive.
Take `CCCCN(CCCC)CCCC`: the result in test [15], in test [7], in test [3] and in test [4] was inactive.
For the compound `Cc1cccc(Nc2cc(Cl)nc(SCC(=O)O)n2)c1C`, the concentration at half-maximal activity (AC50) in test [5] is 6.49 µM (active). For the same compound, the compound was classed as inactive in test [2], in [3] and in test [13].
For `CC(C)c1ccc(C(=O)N=C(N)N)cc1S(C)(=O)=O`, in test [5], the AC50 was 12.3 µM (active). Besides, the compound was called inactive in test [6], in test [9], in test [2], in [3] and in test [4].
Consider `CCOc1ccc2c(c1)C(C)=CC(C)(C)N2`, for which the compound was classed as inactive in test [14], in test [3] and in test [13]. Further, the AC50 in the test with NCBI gene 100848466 was 25 µM (active).
On to `CCc1c(C(=O)NN2CCCCC2)nn(-c2ccc(Cl)cc2Cl)c1-c1ccc(Br)cc1`, for which the outcome in [12], in test [16], in test [11], in [2], in test [3] and in test [4] was inactive.
On to `CCCCCCCC=O`, for which the compound was called inactive in test [1], in test [2], in test [3] and in test [4].
`COc1cc(C=O)ccc1O`: the outcome in [14], in [2], in test [3], in [17], in test [8] and in [4] was inactive. Further, the outcome in [13] was inactive.
In the case of `Cc1oc(-c2ccccc2)nc1CCOc1cccc2c1ccn2CCC(=O)O`, the AC50 in [6] is 46.5 µM (active). Besides, the call in test [3], in test [8] and in test [4] was inactive.
Regarding `Cc1nc(-c2ccc3c(c2)CCN(CCC2CCC(NC(=O)/C=C/c4ccc(F)cc4)CC2)CC3)no1` (centres undefined), the result in test [12], in [11], in test [2], in [7], in test [3] and in [17] was inactive. The result in [8], in test [4] and in test [13] was inactive. Moreover, in test [16], the concentration at half-maximal activity (AC50) was 216 nM (active).
